Screening data: PubChem BioAssay, National Center for Advancing Translational Sciences (NCATS)
Most compounds without a hit are left out; they make up all but 19% or so of the library.
Pf growth 96h = P. falciparum growth inhibition at 96 hours; Potency, µM (highest dose often 28.7 µM), usual class: inhibitors; AID 504834; P. falciparum luciferase reporter growth, 96 h; actives 6.9% (n = 320,000)
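Two-generation exposure (96 h) targets delayed-death phenotype. Reporter parasites carrying integrated firefly luciferase, in red cells at 2% hematocrit and 0.05% parasitemia final, kept at 37 C, 5% CO2; luminescence loss indicates inhibition.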
Pf growth 48h = P. falciparum growth inhibition at 48 hours (one generation). P. falciparum luciferase growth in erythrocytes, 48 h. Potency, µM (doses to about 28.7 µM), usual class: inhibitors. actives 5.9% (n = 310,000)
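Read-out is firefly luciferase luminescence from an integrated reporter in P. falciparum, so falling signal marks reduced parasite growth. Infected erythrocytes were at 2% hematocrit and 0.1% parasitemia (final) in Albumax-supplemented RPMI 1640.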
AMA1-RON2 inh = AMA1-RON2 (P. falciparum) interaction inhibition; Potency, µM (top dose mostly 58.2 µM), hits mostly inhibitors; actives 0.2% (n = 360,000); AlphaScreen AMA1-biotinylated RON2 peptide binding; also: nearly all actives have a fitted effect of over 45% in size
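AMA1 (3D7) with his tag at 25 nM final met compounds first, then biotinylated RON2 peptide at 25 nM; detection used donor plus acceptor beads, 10 µg/mL apiece, read by AlphaScreen after 30 min at room temperature.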
CHX counter = affects cycloheximide protein synthesis inhibition readout, counter-screen; cell reporter, cycloheximide protein synthesis inhibition counterscreen; max response, %; AID 2314; actives 12% (n = 300,000); in the data active = max response mostly above about 13%, no sharp cut-off; inactive = mostly below about 14%; also: read at 38.3 µM for the half of the compounds with a filed dose
SARS PLP yeast = SARS-CoV PLP inhibition in yeast | S. cerevisiae expressing SARS-CoV PLpro, growth rescue | Potency, µM (doses to about 32.9 µM), usual class: activators | actives 0.19% (n = 330,000) | AID 485353; calls by dose curve; also: nearly all actives have a fitted effect of over 55% in size
Shiga toxin inh = inhibitors of Shiga toxin in Vero cells. Vero cells, Shiga toxin protein synthesis inhibition reporter. inhibition, % at 38.7 µM. AID 2315. actives 9.2% (n = 290,000); in the data active = inhibition mostly above about 28%, no sharp cut-off; inactive = mostly below about 43%
Large screens that a line does not name were inactive. Unless noted, calls follow the shape of the dose curve; as a rule, active = well fitted curve in the direction sought with a large enough effect; inconclusive = small, poorly fitted or top-dose-only effect, or another doubt; inactive = no such curve, though single readings can be large; an effect the other way counts as inactive or inconclusive.

Cc1ccn2cc(-c3cnoc3C)nc2c1	none (no result: Pf growth 96h)
O=C(Cn1nnc(-c2ccccc2Cl)n1)N1CCN(S(=O)(=O)c2ccc(Cl)cc2)CC1	none
CC(=O)N1c2ccc(S(=O)(=O)N3CCCC(C(=O)NCc4ccccc4Cl)C3)cc2CC1C (stereo not drawn)	Pf growth 96h inconclusive, Pf growth 48h inconclusive
Cc1occc1-c1nnc(SCC(=O)N2c3ccccc3CCc3ccccc32)n1C	Pf growth 48h 7.4µM (no result: Pf growth 96h)
O=C(Nc1nc2cc3c(cc2s1)OCCO3)c1ccncc1	CHX counter 33, Shiga toxin inh 121
CCCCN(CC)CCNC(=O)C1c2cc(OC)c(OC)cc2C(=O)N2CCc3ccccc3C12 (stereo not drawn)	Pf growth 96h 10µM, Pf growth 48h inconclusive
O=C1/C(=C/c2ccccc2F)SC(=S)N1CCC(=O)N1CCCCC1CCO (stereo not drawn)	Pf growth 96h inconclusive, Pf growth 48h inconclusive, CHX counter 31
O=[N+]([O-])c1ccccc1NCCOc1ccccc1	AMA1-RON2 inh inconclusive, CHX counter 73, Shiga toxin inh 72
Cc1ccc(NC(=O)CSc2ccc(C(N)=O)cc2[N+](=O)[O-])cc1C	none
CN(/N=C/c1cc([N+](=O)[O-])ccc1O)c1ccccc1	Pf growth 96h inconclusive, CHX counter 21.9
O=C(N/N=C/c1cccc([N+](=O)[O-])c1)c1c[nH]c2ccccc12	CHX counter 34.4, Shiga toxin inh 79.2
CCC(=O)C1CCCN(C(=O)CCc2nnc(-c3ccc(C(C)=O)s3)o2)C1 (stereo not drawn)	CHX counter 40, Shiga toxin inh 98
CC(C)c1csc(CN2CCC(C(=O)Nc3cccc(-c4ccco4)c3)CC2)n1	none (no result: Pf growth 96h, Pf growth 48h, CHX counter, SARS PLP yeast, Shiga toxin inh)
Cn1c(CO)cnc1SCC(=O)c1ccc(Cl)cc1	Pf growth 48h inconclusive
Cc1nn(-c2ccccc2)c(C)c1/C=N/Nc1nc2ccccc2[nH]1	Pf growth 96h inconclusive, Pf growth 48h 0.586µM, AMA1-RON2 inh inconclusive, CHX counter 82.2, Shiga toxin inh 148.7
CC(C)NC(=O)C(=O)NCCCN1CCOCC1	none
COc1ccc(-c2cc(-c3cccs3)c(C#N)c(SCC(=O)NCc3ccco3)n2)cc1	none
COc1ccc(NC(=O)NC(C)C2CC3CCC2C3)cc1 (stereo not drawn)	none
O=C(NNC1CC(=O)N(c2ccc(Br)cc2)C1=O)c1cccs1 (stereo not drawn)	Shiga toxin inh 35
Cc1ccc(-n2nc3ccc(NC(=S)NC(=O)/C=C/c4ccco4)cc3n2)cc1	Pf growth 96h 1.9µM, Shiga toxin inh 37
CC1(C)Cc2nc3sc4c(SCC(=O)NCc5ccco5)ncnc4c3cc2CO1	CHX counter 51.1, Shiga toxin inh 99.3 (no result: Pf growth 96h)
Cc1cccc(OCc2nnc(SCC(=O)NC3CCCCC3)n2C)c1	none
CCCn1c(COc2ccccc2)nc2ccccc21	Pf growth 96h inconclusive, Pf growth 48h inconclusive, CHX counter 8.3
CC(C(=O)N1CCc2ccccc2C1)N1C(=O)c2ccccc2C1=O (stereo not drawn)	none
O=[N+]([O-])c1ccc(C2=NN(c3ccccc3)C(c3ccco3)C2)cc1 (stereo not drawn)	Pf growth 96h inconclusive, Pf growth 48h inconclusive, CHX counter 34.0, Shiga toxin inh 60.3
O=C(c1ccco1)N1CCN(C2CC(=O)N(c3ccc(F)c(Cl)c3)C2=O)CC1 (stereo not drawn)	none
O=C(OCC(=O)N1CCc2ccccc21)c1nc(Cl)ccc1Cl	none
O=C(Nc1ccc(NC(=O)C2CC2)cc1)c1ccco1	CHX counter 42.7, Shiga toxin inh 62.8
CSc1ccccc1NC(=O)C1=CC(c2cccs2)=NS(=O)(=O)N1C	Pf growth 48h inconclusive, Shiga toxin inh 15.3
Cc1ccccc1-n1c(SCC(N)=O)nc2sc(-c3ccccc3)cc2c1=O	none (no result: Pf growth 96h)
CCOC(=O)c1c(C)oc2c1c(C(c1cccnc1)N1CCOCC1)c(O)c1ccccc12 (stereo not drawn)	CHX counter 49.4, Shiga toxin inh 123.1
O=C(Cn1cnc2ccccc2c1=O)c1cccs1	none (no result: Pf growth 48h)
CC1=CC(=C(C#N)C#N)C=C(C)N1Cc1ccc(Cl)cc1	Pf growth 48h 2.08µM
Cc1ccc(-n2nnc(-c3ccnc4ccccc34)n2)cc1	CHX counter 28.8, Shiga toxin inh 58.7
COc1cccc(CCNC(=O)CCc2nnc(-c3ccc4c(c3)OCO4)o2)c1	none
COc1ccc(-c2cc(C(=O)Nc3ccc(O)cc3)c3ccccc3n2)cc1OC	Pf growth 96h inconclusive, Pf growth 48h 6.6µM, CHX counter 28, Shiga toxin inh 62
Cc1ccc(C)c(C(=O)OCC(=O)Nc2cccc(S(=O)(=O)N3CCCCC3)c2)c1	Pf growth 96h 10µM, Pf growth 48h 10µM (no result: CHX counter, Shiga toxin inh)
COc1ccc(NC(=O)c2sc3nc(C)cc(C)c3c2N)cc1	Pf growth 96h inconclusive, CHX counter 34.3, Shiga toxin inh 43.3
C/C(=N\NC(=O)c1nn(C)c(C)c1Br)c1ccc(NC(=O)c2ccoc2C)cc1	CHX counter 91.0, Shiga toxin inh 92.9
COc1ccccc1NC(=O)c1ccc(Br)c(S(=O)(=O)N2CCCC2)c1	Pf growth 48h inconclusive
COc1ccc(-c2nnc3n(CCc4ccccc4)c(=O)c4ccccc4n23)c(OC)c1	Pf growth 96h 4.7µM, Pf growth 48h 13µM
O=C(CSc1n[nH]c(-c2ccc(Br)cc2)n1)N1CCOCC1	none (no result: Pf growth 96h, Pf growth 48h, CHX counter, SARS PLP yeast, Shiga toxin inh)
CCC(=O)Nc1cccc(NC(=O)c2ccc3c(c2)OCO3)c1	CHX counter 19, Shiga toxin inh 61
CC1CN(C(=S)NC(=O)c2ccc(Cl)cc2)CC(C)O1 (stereo not drawn)	Pf growth 48h inconclusive
CC(C)NC(=S)NC(=O)c1ccc(-c2ccccc2)cc1	Pf growth 48h inconclusive, Shiga toxin inh 26
CCOCCn1c(COc2ccccc2)nc2ccccc21	none (no result: Pf growth 96h)
Cc1ccc(/C=N/NC(=O)c2cccnc2)o1	Pf growth 96h inconclusive
O=C(CN1CCCCCC1)Nc1nc2ccccc2s1	none (no result: Pf growth 96h, Pf growth 48h, CHX counter, SARS PLP yeast, Shiga toxin inh)
COc1cc(OC)c(C(=O)Nc2cccc3ccccc23)cc1OC	CHX counter 21 (no result: Shiga toxin inh)
CCCn1c(SCC(=O)Nc2ccc3c(c2)OCO3)nc2c1c(=O)n(C)c(=O)n2C	Pf growth 96h 10µM
O=C(Cc1ccccc1)NCC1CCCO1 (stereo not drawn)	none (no result: Pf growth 48h)
